Out of some 190,000 compounds screened, about 1,900 (1%) were called active. The sample holds actives, similar compounds and a random draw of the others, so the mix is not that of the screen.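 How the source made its calls: active means percentage of spot-positive cells more than 3 SD above its plate mean, without a fluorescence outlier flag or 80% toxicity; inconclusive means no clear call, values can overlap the other calls; inactive means the rest.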
Test: GFP-LC3 puncta formation changes – imaging, high-content, MEF GFP-LC3, primary screen (AID 463193);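 on % cells with GFP-LC3 spots: spot-positive cell cutoff set from DMSO-treated cells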;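 on toxicity: cell loss after 18 h compound exposure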
Details: autophagy, at 10 µM; % cells with GFP-LC3 spots: stronger effect = higher value; toxicity: measured here: cell loss, nuclei count

Question: For `CC(Oc1ccccc1F)C(=O)NN` (centres undefined), which % cells with GFP-LC3 spots is on record?
Answer: 38% (active)

Question: What about the toxicity of the same compound?
Answer: 3.88%

Question: With `c1ccc(C2c3[nH]c4ccccc4c3CCN2Cc2cccn2-c2cccnc2)nc1` (centres undefined) as the compound, how does the % cells with GFP-LC3 spots read?
Answer: 1.12% (inactive)

Question: And the toxicity?
Answer: -2.12%

Question: With `CC(=O)N/C(=C/c1ccc(Cl)cc1)C(=O)NCCc1c[nH]c2ccccc12` as the compound, how does the % cells with GFP-LC3 spots read?
Answer: 1.94% (inactive)

Question: And the toxicity?
Answer: -16.7%

Question: With `Oc1ccc(-c2csc(Nc3cccnc3)n2)cc1` as the compound, how does the % cells with GFP-LC3 spots read?
Answer: 7.75% (inactive)

Question: What about the toxicity of the same compound?
Answer: -0.924%

Question: Which results are given for `Nc1[nH]c(=S)nc2nc(-c3ccccc3)c(-c3ccccc3)nc12`?
Answer: % cells with GFP-LC3 spots: 14.2% (inactive); toxicity: 22.7%

Question: Which % cells with GFP-LC3 spots does the source give for `Nc1nonc1-c1nc2ccccc2n1CCC(=O)O` here?
Answer: 6.83% (inactive)

Question: What about the toxicity of the same compound?
Answer: 0.889%

Question: With `CC(Oc1ccc(F)cc1F)C(=O)/C=C/N(C)C` (centres undefined) as the compound, how does the % cells with GFP-LC3 spots read?
Answer: 6.77% (inactive)

Question: What about the toxicity of the same compound?
Answer: 7.51%

Question: With `COc1ccc(S(=O)(=O)Nc2c(C)n(C)n(-c3ccccc3)c2=O)cc1` as the compound, how does the % cells with GFP-LC3 spots read?
Answer: 4.67% (inactive)

Question: What about the toxicity of the same compound?
Answer: 4.21%

Question: What does the source list for `CCOC(=O)N1CCN(C(=O)c2ccccc2N(Cc2ccccc2)S(=O)(=O)c2ccc(OC)cc2)CC1`?
Answer: % cells with GFP-LC3 spots: 19.1% (inactive); toxicity: 5.8%

Question: For `CCc1nnc(NS(=O)(=O)c2ccc(NC(=S)NC(=O)c3cccs3)cc2)s1`, which % cells with GFP-LC3 spots is on record?
Answer: 5.87% (inactive)

Question: And the toxicity?
Answer: -9.89%

Question: Which results are given for `COC(=O)N/N=C/c1ccc(/C=N/NC(=O)OC)cc1`?
Answer: % cells with GFP-LC3 spots: 0.31% (inactive); toxicity: -3.93%

Question: With `C/C(=N\NC(=O)c1cc2c(s1)CCC(C)C2)c1cccnc1` (centres undefined) as the compound, how does the % cells with GFP-LC3 spots read?
Answer: 17.7% (inactive)

Question: And the toxicity?
Answer: -0.909%

Question: Which results are given for `CCOC(=O)C1CCN(C(c2cc3cc(C)cc(C)c3[nH]c2=O)c2nnnn2C2CCCCC2)CC1` (centres undefined)?
Answer: % cells with GFP-LC3 spots: 19.2% (active); toxicity: 24.2%

Question: For `O=C(Cc1ccccc1)NNS(=O)(=O)c1ccc([N+](=O)[O-])cc1`, which % cells with GFP-LC3 spots is on record?
Answer: 5.31% (inactive)

Question: And the toxicity?
Answer: -4.08%

Question: For `CN(C)c1ccc(-n2cccc2/C=C2/SC(=Nc3ccc(F)cc3)NC2=O)cc1`, which % cells with GFP-LC3 spots is on record?
Answer: 93.2% (active)

Question: And the toxicity?
Answer: -20.2%

Question: Which % cells with GFP-LC3 spots does the source give for `O=C(CSc1cccc2cccnc12)N/N=C/c1cccnc1` here?
Answer: 16.6% (inactive)

Question: And the toxicity?
Answer: 24.2%

Question: For `COc1ccc(N2CCN(C(=O)CNS(=O)(=O)c3ccc(C)c(C)c3)CC2)cc1`, which % cells with GFP-LC3 spots is on record?
Answer: 0.151% (inactive)

Question: What about the toxicity of the same compound?
Answer: -10.1%

Question: Which results are given for `COc1ccc(CN(C)Cc2nc3cc(OC)c(OC)cc3c(=O)[nH]2)c(OC)c1`?
Answer: % cells with GFP-LC3 spots: 25% (inactive); toxicity: -8.88%

Question: For `COc1ccc(-c2csc(Nc3ccc(O)cc3)n2)cc1`, which % cells with GFP-LC3 spots is on record?
Answer: 16.2% (active)

Question: And the toxicity?
Answer: 17.3%

Question: Which % cells with GFP-LC3 spots does the source give for `COc1ccccc1CNC(=O)Cn1cc2c(n1)CCCC2` here?
Answer: 15.2% (active)

Question: What about the toxicity of the same compound?
Answer: 6.76%

Question: Which % cells with GFP-LC3 spots does the source give for `Cc1ccc(Nc2nc(CSc3nnnn3-c3ccccc3)cc(=O)[nH]2)cc1` here?
Answer: 3.58% (inactive)

Question: And the toxicity?
Answer: 2.22%

Question: What does the source list for `O=C(O)CS/C(=C\c1ccc(F)cc1)c1nc2ccccc2s1`?
Answer: % cells with GFP-LC3 spots: 5.4% (inactive); toxicity: -6.27%

Question: For `CC(C)(C)NC(=O)CN(C(=O)c1ccc(Cl)nc1)c1cccc2ccccc12`, which % cells with GFP-LC3 spots is on record?
Answer: 0.133% (inactive)

Question: And the toxicity?
Answer: -8.05%

Question: Which % cells with GFP-LC3 spots does the source give for `C=CCNc1nc(Nc2ccc(Cl)cc2)nc(OC)n1` here?
Answer: 0.706% (inactive)

Question: What about the toxicity of the same compound?
Answer: 0.881%

Question: With `Cc1ccc(Nc2cc(C)nc3c(C)ccc([N+](=O)[O-])c23)cc1` as the compound, how does the % cells with GFP-LC3 spots read?
Answer: 9.29% (inactive)

Question: And the toxicity?
Answer: 15.4%

Question: With `COc1ccc(Oc2coc3cc(OC(=O)c4cncc(Br)c4)ccc3c2=O)cc1` as the compound, how does the % cells with GFP-LC3 spots read?
Answer: 25.7% (active)

Question: What about the toxicity of the same compound?
Answer: -11.8%

Question: With `COc1ccc(-c2cc(C(F)(F)F)nc(SCCC(=O)NCc3ccco3)n2)cc1` as the compound, how does the % cells with GFP-LC3 spots read?
Answer: 14.8% (inactive)

Question: What about the toxicity of the same compound?
Answer: 0.225%

Question: What does the source list for `N#C/C(=C\c1ccccc1C(F)(F)F)C(=O)Nc1ccccc1F`?
Answer: % cells with GFP-LC3 spots: 17.6% (inactive); toxicity: -10.6%

Question: For `CCOC(=O)c1sc(NC(=O)CSc2nc(O)c(Cc3ccccc3)c(=O)[nH]2)nc1C`, which % cells with GFP-LC3 spots is on record?
Answer: 4.28% (inactive)

Question: What about the toxicity of the same compound?
Answer: -1.5%

Question: For `O=C(Nc1cccc([N+](=O)[O-])c1)Nc1ccc(Cl)cn1`, which % cells with GFP-LC3 spots is on record?
Answer: 1.56% (inactive)

Question: And the toxicity?
Answer: 15.9%

Question: Which results are given for `N#C/C(=C(/O)Cc1cccc2ccccc12)c1nc2ccccc2s1`?
Answer: % cells with GFP-LC3 spots: 0.484% (inactive); toxicity: -0.84%

Question: For `CN(C)C(=O)c1nc2ccc(Cl)cn2c1CN1CCN(c2ncccn2)CC1`, which % cells with GFP-LC3 spots is on record?
Answer: 2.1% (inactive)

Question: What about the toxicity of the same compound?
Answer: -12.9%

Question: Which % cells with GFP-LC3 spots does the source give for `Cc1cc(C)n(-c2cc(Oc3ccccc3)ncn2)n1` here?
Answer: 4.54% (inactive)

Question: And the toxicity?
Answer: -5.5%

Question: Which % cells with GFP-LC3 spots does the source give for `COc1ccc(OC)c(S(=O)(=O)NCCC(C)C)c1` here?
Answer: 7.62% (inactive)

Question: What about the toxicity of the same compound?
Answer: 7.42%

Question: With `COc1cccc(OC)c1C(=O)Nc1ccc(N2CCCCC2)cc1` as the compound, how does the % cells with GFP-LC3 spots read?
Answer: 4.97% (inactive)

Question: And the toxicity?
Answer: 0.418%

Question: For `CCN1C(=O)/C(=C2/Sc3ccc(OC)cc3N2C)SC1=Nc1ccc(C)cc1`, which % cells with GFP-LC3 spots is on record?
Answer: 24.8% (active)

Question: What about the toxicity of the same compound?
Answer: -15%

Question: For `CCOC(=O)CSc1nc2c(sc(=S)n2CCc2ccccc2)c(=O)n1Cc1ccco1`, which % cells with GFP-LC3 spots is on record?
Answer: 25.9% (inactive)

Question: And the toxicity?
Answer: 36.2%

Question: What does the source list for `O=C(/C=C/c1cn(-c2ccccc2)nc1-c1ccc2c(c1)OCCO2)NCCCN1CCOCC1`?
Answer: % cells with GFP-LC3 spots: 1.77% (inactive); toxicity: -8.43%

Question: For `COc1ccc2[nH]c(C)c(CCN(Cc3cccs3)C(=S)Nc3ccccc3OC)c2c1`, which % cells with GFP-LC3 spots is on record?
Answer: 12.3% (inactive)

Question: What about the toxicity of the same compound?
Answer: 16.6%

Question: With `CCN(CC)S(=O)(=O)c1ccc(Cl)c(C(=O)NC(C)C(c2cccs2)N2CCCC2)c1` (centres undefined) as the compound, how does the % cells with GFP-LC3 spots read?
Answer: 1.61% (inactive)

Question: What about the toxicity of the same compound?
Answer: 7.32%

Question: Which % cells with GFP-LC3 spots does the source give for `CCOC(=O)N1CCN(S(=O)(=O)c2ccc(C(=O)Nc3ccc(F)cc3F)cc2)CC1` here?
Answer: 13.1% (active)

Question: What about the toxicity of the same compound?
Answer: 35.6%

Question: With `CCC(=O)Nc1cc(C(F)(F)F)ccc1N1CCCC1` as the compound, how does the % cells with GFP-LC3 spots read?
Answer: 0.264% (inactive)

Question: What about the toxicity of the same compound?
Answer: -3.5%

From PubChem BioAssay AID463193 (University of Pittsburgh Molecular Library Screening Center, 2010)
